Laboratory results: PubChem BioAssay (NCI)
This is part of a sample that, as a whole, favours compounds with a hit. Of some 79,000 tested, about 15% had one in any assay. Activity calls are given as the source filed them. Rule as the data show it: active = growth inhibition above about 70%; inactive = the rest.

Assays:
[1] = NCI Yeast Anticancer Drug Screen. Data for the rad52 strain (AID 147);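 also: 0% = growth of vehicle-treated control cultures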; conditions: S. cerevisiae rad52 mutant growth inhibition, stronger effect = higher value
In short: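 Here a repair-compromised yeast strain receives each compound; its growth is then quantified and normalised to vehicle-only controls.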

[2] = NCI Yeast Anticancer Drug Screen. Data for the wt1 strain (AID 149);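 also: 0% = growth of vehicle-treated wt1 cultures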; conditions: S. cerevisiae wt1 strain (SPY 50644) growth inhibition, stronger effect = higher value
In short: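 The wt1 strain was treated with compounds, and growth was compared with vehicle-treated cultures to give inhibition.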

[3] = NCI Yeast Anticancer Drug Screen. Data for the rad50EPP+ strain (AID 151);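 also: 0% = growth of vehicle-treated control cultures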; conditions: S. cerevisiae rad50 mutant strain, stronger effect = higher value
In short: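 Read-out is yeast growth inhibition relative to vehicle; cells used were the rad50EPP+ strain.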

[4] = NCI Yeast Anticancer Drug Screen. Data for the mgt1 strain (AID 153); conditions: S. cerevisiae mgt1 mutant growth inhibition, stronger effect = higher value
In short: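 Measured: inhibition of mgt1 yeast growth by compound, normalized to vehicle-treated cultures.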

[5] = NCI Yeast Anticancer Drug Screen. Data for the rad50 strain (AID 155);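 also: 0% = growth of vehicle-only cultures of the same strain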; conditions: S. cerevisiae rad50 strain growth inhibition, stronger effect = higher value
In short: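 Cells are treated with compound, grown, and their growth is then scored against vehicle-only cultures of the same repair-deficient yeast strain.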

[6] = NCI Yeast Anticancer Drug Screen. Data for the mec2-1 strain (AID 157); conditions: S. cerevisiae mec2-1 strain, stronger effect = higher value
In short: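 Using mec2-1 yeast: add compound, measure growth, express inhibition versus vehicle-treated cultures.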

[7] = NCI Yeast Anticancer Drug Screen. Data for the rad14 strain (AID 159);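 also: 0% = growth of vehicle-treated control cultures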; conditions: S. cerevisiae rad14 strain growth inhibition, stronger effect = higher value
In short: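 Readout: yeast growth inhibition, referenced to vehicle-only cultures. Strain bears a defined alteration in DNA damage repair.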

[8] = NCI Yeast Anticancer Drug Screen. Data for the sgs1 mgt1 strain (AID 161);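 also: 0% = growth of cultures given vehicle only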; conditions: S. cerevisiae sgs1 mgt1 strain, stronger effect = higher value
In short: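 Compounds are added to genetically altered yeast, and growth is compared with cultures given vehicle alone to give percent inhibition.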

[9] = NCI Yeast Anticancer Drug Screen. Data for the cln2 rad14 strain (AID 165);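 also: 0% = growth equal to vehicle treated cultures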; conditions: S. cerevisiae cln2 rad14 strain, stronger effect = higher value
In short: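 Yeast strain cln2 rad14, bearing defects in cell cycle control and DNA repair, serves as the test system; values reflect growth inhibition compared with vehicle.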

[10] = NCI Yeast Anticancer Drug Screen. Data for the bub3 strain (AID 167); conditions: S. cerevisiae bub3 mutant strain, stronger effect = higher value
In short: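 Part of a panel of yeast mutants defective in DNA damage repair or cell cycle regulation. Each strain is grown with compound, and inhibition is calculated relative to solvent-treated cultures.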

[11] = NCI Yeast Anticancer Drug Screen. Data for the wt2 strain (AID 169);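 also: 0% = growth of vehicle-treated yeast cultures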; conditions: S. cerevisiae wt2 strain growth inhibition, stronger effect = higher value
In short: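 Treated yeast vs. vehicle-treated yeast: growth inhibition determined.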

[12] = NCI Yeast Anticancer Drug Screen. Data for the mlh1 strain (AID 171);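 also: 0% = growth of vehicle-treated control cultures of the same strain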; conditions: S. cerevisiae mlh1 strain growth inhibition, stronger effect = higher value
In short: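 A yeast strain with a defined genetic lesion serves as the test organism. Cultures receive compound or vehicle, and growth is measured.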

[13] = NCI Yeast Anticancer Drug Screen. Data for the sgs1 strain (AID 173);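 also: 0% = growth of vehicle-only control cultures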; conditions: S. cerevisiae sgs1 mutant, stronger effect = higher value
In short: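 A genetically defined yeast mutant is incubated with the test compound, and its growth is compared to that of the same strain given vehicle.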

[14] = NCI Yeast Anticancer Drug Screen. Data for the mlh1 rad18 strain (AID 175); conditions: S. cerevisiae mlh1 rad18 strain growth inhibition, stronger effect = higher value
In short: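 Steps: expose repair-defective yeast to compound; measure growth; express inhibition against vehicle-treated controls.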

[15] = NCI Yeast Anticancer Drug Screen. Data for the rad18 strain (AID 177); conditions: S. cerevisiae rad18 mutant growth inhibition, stronger effect = higher value
In short: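 Measured value is growth inhibition of a yeast strain bearing a DNA repair alteration, referenced to vehicle-treated cells.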

[16] = at 5.0 µM (retest, dose inferred, filed as 0.5)
[17] = at 50.0 µM (retest, dose inferred, filed as 5.0)

Measured: growth inhibition

O=C(c1ccccc1)[C@H]1Nc2ccc(Cl)cc2[C@H]2OCCC[C@@H]12
active: [1]; at 100.0 µM 86% | [2]; at 100.0 µM 88% | [4]; at 100.0 µM 88% | [5]; at 100.0 µM 91% | [6]; at 100.0 µM 90% | [7]; at 100.0 µM 83% | [10]; at 33.0 µM 86% | [10]; [17] 93% | [10]; at 50.0 µM 82.5% | [10]; at 100.0 µM 95% | [11]; at 100.0 µM 81% | [12]; at 100.0 µM 91% | [13]; at 100.0 µM 94%
inactive: [1]; at 1.2 µM -16% | [1]; at 3.7 µM -40% | [1]; at 11.0 µM -19% | [1]; at 33.0 µM 22% | [2]; at 1.2 µM -7% | [2]; at 3.7 µM -6% | [2]; at 11.0 µM -2% | [2]; at 33.0 µM 24% | [3]; at 1.2 µM -16% | [3]; at 3.7 µM -20% | [3]; at 11.0 µM -25% | [3]; at 33.0 µM -2% | [3]; at 100.0 µM 14% | [4]; at 1.2 µM -19% | [4]; at 3.7 µM -23% | [4]; at 11.0 µM -39% | [4]; at 33.0 µM 32% | [5]; at 1.2 µM -2% | [5]; at 3.7 µM -2% | [5]; [16] 7% | [5]; at 11.0 µM -6% | [5]; at 33.0 µM 33% | [5]; [17] 4% | [5]; at 50.0 µM 67.2% | [6]; at 1.2 µM -23% | [6]; at 3.7 µM -25% | [6]; [16] -13% | [6]; at 11.0 µM -25% | [6]; at 33.0 µM -6% | [6]; [17] 49% | [6]; at 50.0 µM 12.9% | [7]; at 1.2 µM -40% | [7]; at 3.7 µM -23% | [7]; at 11.0 µM -41% | [7]; at 33.0 µM 31% | [8]; [16] -18% | [8]; [17] 33% | [8]; at 50.0 µM 40.5% | [9]; [16] 33% | [9]; [17] 44% | [9]; at 50.0 µM 32.6% | [10]; at 1.2 µM -22% | [10]; at 3.7 µM -7% | [10]; [16] 12% | [10]; at 11.0 µM 34% | [11]; at 1.2 µM -15% | [11]; at 3.7 µM -15% | [11]; at 11.0 µM -16% | [11]; at 33.0 µM 17% | [12]; at 1.2 µM -19% | [12]; at 3.7 µM -31% | [12]; at 11.0 µM -34% | [12]; at 33.0 µM 32% | [13]; at 1.2 µM 7% | [13]; at 3.7 µM 11% | [13]; at 11.0 µM 18% | [13]; at 33.0 µM 57% | [14]; [16] -24% | [14]; [17] 1% | [14]; at 50.0 µM 25.9%

BrC1C2CCC3OC3C12 (stereo unspecified)
inactive: [1]; at 1.2 µM 3% | [1]; at 3.7 µM 16% | [2]; at 1.2 µM 0% | [2]; at 3.7 µM 1% | [3]; at 1.2 µM 9% | [3]; at 3.7 µM 27% | [4]; at 1.2 µM 2% | [4]; at 3.7 µM 3% | [5]; at 1.2 µM 3% | [5]; at 3.7 µM 7% | [5]; [16] 41% | [6]; at 1.2 µM 0% | [6]; at 3.7 µM 5% | [6]; [16] 28% | [7]; at 1.2 µM 0% | [7]; at 3.7 µM 3% | [8]; [16] 65% | [9]; [16] 8% | [10]; at 1.2 µM -4% | [10]; at 3.7 µM -5% | [10]; [16] 2% | [10]; at 11.0 µM 42% | [11]; at 1.2 µM -1% | [11]; at 3.7 µM 2% | [12]; at 1.2 µM -1% | [12]; at 3.7 µM 4% | [13]; at 1.2 µM -1% | [13]; at 3.7 µM 11% | [15]; at 1.2 µM 1% | [15]; at 3.7 µM 7%
active: [1]; at 11.0 µM 97% | [1]; at 33.0 µM 99% | [1]; at 100.0 µM 99% | [2]; at 11.0 µM 96% | [2]; at 33.0 µM 98% | [2]; at 100.0 µM 99% | [3]; at 11.0 µM 70% | [3]; at 33.0 µM 89% | [3]; at 100.0 µM 96% | [4]; at 11.0 µM 77% | [4]; at 33.0 µM 99% | [4]; at 100.0 µM 99% | [5]; at 11.0 µM 92% | [5]; at 33.0 µM 97% | [5]; [17] 99% | [5]; at 50.0 µM 99.5% | [5]; at 100.0 µM 98% | [6]; at 11.0 µM 93% | [6]; at 33.0 µM 99% | [6]; [17] 100% | [6]; at 50.0 µM 99.7% | [6]; at 100.0 µM 99% | [7]; at 11.0 µM 98% | [7]; at 33.0 µM 99% | [7]; at 100.0 µM 99% | [8]; [17] 100% | [8]; at 50.0 µM 99.5% | [9]; [17] 99% | [9]; at 50.0 µM 99% | [10]; at 33.0 µM 99% | [10]; [17] 100% | [10]; at 50.0 µM 99.3% | [10]; at 100.0 µM 99% | [11]; at 11.0 µM 98% | [11]; at 33.0 µM 99% | [11]; at 100.0 µM 99% | [12]; at 11.0 µM 86% | [12]; at 33.0 µM 99% | [12]; at 100.0 µM 99% | [13]; at 11.0 µM 98% | [13]; at 33.0 µM 99% | [13]; at 100.0 µM 99% | [14]; [16] 74% | [14]; [17] 99% | [14]; at 50.0 µM 99.5% | [15]; at 11.0 µM 95% | [15]; at 33.0 µM 98% | [15]; at 100.0 µM 99%
